# Experimental data: PubChem BioAssay (Tox21)
# Inconclusive results are not listed. Activity calls are given as the source filed them. The call rests on the fitted dose curve; in most records, active means well fitted activation curve with a large enough effect in the repeat runs; inconclusive means weak or mixed curves; inactive means no such curve, though single readings can be large or run the other way.
# Biological target: Nuclear receptor subfamily 1 group I member 2 (Homo sapiens) (UniProt O75469)
# Sequence (O75469 whole entry, looked up): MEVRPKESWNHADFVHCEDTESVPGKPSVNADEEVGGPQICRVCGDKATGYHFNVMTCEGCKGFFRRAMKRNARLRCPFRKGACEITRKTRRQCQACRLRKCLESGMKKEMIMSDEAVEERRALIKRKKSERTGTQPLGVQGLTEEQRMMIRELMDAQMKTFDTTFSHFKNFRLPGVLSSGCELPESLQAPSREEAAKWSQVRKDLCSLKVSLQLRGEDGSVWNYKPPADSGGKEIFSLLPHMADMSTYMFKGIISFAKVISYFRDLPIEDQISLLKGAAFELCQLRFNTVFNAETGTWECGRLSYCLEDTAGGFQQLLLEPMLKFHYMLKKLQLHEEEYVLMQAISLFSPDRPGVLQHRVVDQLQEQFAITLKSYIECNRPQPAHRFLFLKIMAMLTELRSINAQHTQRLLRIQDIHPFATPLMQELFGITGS
# Assay: Human pregnane X receptor (PXR) small molecule agonists, qHTS assay (AID 1346982); further: nearly all actives have a fitted effect of over 35% in size
# Settings: PXR-Luc HepG2, CYP3A4 luciferase reporter, 24 h; series mostly up to 92.4 µM; activation: at the top concentration
# Method in brief: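 PXR-Luc HepG2 reporter cells (CYP3A4-driven luciferase) in 5% charcoal-stripped FBS medium, plated 5 h before compound addition, then treated 24 h at 37C. Luciferase read by ONE-Glo luminescence after 30 min at room temperature.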
# On the % scale 0 is the no-effect control and ±100 the full control effect; potency means the concentration at half of the fitted maximal effect.
SMILES,activation,Potency
CC1=C(C(=O)O)N2C(=O)[C@@H](NC(=O)[C@H](N)C3=CCC=CC3)[C@H]2SC1,-1.84% [at 42.5 µM] (inactive),–
C=C(C)c1cccc(C(C)(C)N=C=O)c1,–,4.33 µM (active)
Cc1c(N)cccc1Cl,26.2% (inactive),–
CCOc1cccc(N)c1,23.2% (inactive),–
CCOc1ccccc1OCC1CNCCO1 (stereo not drawn),-4.07% [at 42.5 µM] (inactive),–
CC(=O)C1C(=O)C=C(C)OC1=O (stereo not drawn),23.1% (inactive),–
CCCCCCCCCOC(=O)c1ccccc1C(=O)OCCCCCCCCC,–,19.3 µM (active)
CCCc1ccc(O)cc1,5.84% (inactive),–
CCCC(=O)OCCC(C)CCC=C(C)C (stereo not drawn),23.6% (inactive),–
CCC(C)C(=O)OCCc1ccccc1 (stereo not drawn),2.55% (inactive),–
COC(=O)c1cccc(Cl)c1,12.1% (inactive),–
CC(O)COC(C)(C)C (stereo not drawn),3.87% (inactive),–
Cc1ccc(N)cc1S(=O)(=O)O,–,61.1 µM (active)
NCCOCCN,10% (inactive),–
CC(C)CO,-6.17% (inactive),–
O=C(CCCl)NCCc1ccccc1,12.8% [at 42.5 µM] (inactive),–
OCC(O)CN1CCN(c2ccccc2)CC1 (stereo not drawn),-3.14% [at 42.5 µM] (inactive),–
CC1(C)Cc2cccc(N)c2O1,–,34.4 µM (active)
C=CC/C=C/C,1.51% (inactive),–
O=C(O)CCCCCC(=O)O,6.79% (inactive),–
O=Cc1ccccc1Cl,0.579% (inactive),–
CCO[Si](CC)(OCC)OCC,–,15.4 µM (active)
O=C(Cl)c1ccccc1[N+](=O)[O-],14.1% (inactive),–
